The values that follow come from the supplement of paper PMC10646978.

Molecules are shown by their SMILES. ± gives the standard deviation.

Conditions in all cases: modulator concentration 10 µM
The test system of test [1] is RAW-Dual (murine macrophage reporter line). As to the kind of experiment: NF-kB reporter (SEAP) activity fold change vs agonist alone; higher = enhanced NF-kB activity. The method, boiled down: (§1)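 In 384-well plates holding 50 000 RAW-Dual murine macrophage reporter cells per well, compound at 10 μM final was pre-incubated for 1 hour at 37 °C, after which a PRR agonist was added overnight. Supernatant SEAP read with QUANTI-Blue at 620 nm absorbance reported NF-κB, and Lucia luciferase read with QUANTI-Luc luminescence reported IRF. Fold change values come from dividing each reporter signal by the mean of agonist-only control wells on the same plate, averaged over replicate plates with propagated errors.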

Test [2] has the same test system. As to the kind of experiment: IRF reporter (Lucia luciferase) activity fold change vs agonist alone; higher = enhanced IRF activity. The gist of the method: as §1
Test [3] has the same test system. As to the kind of experiment: viability score (confluency relative to resting cells, overnight) (fraction); higher = more viable, active = viable (0.7 or more). The gist of the method:
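In 384-well plates, RAW-Dual macrophages received compound at a final 10 μM overnight. Two confluency masks were then made with IncuCyte software from IncuCyte images of all imaged wells. The viability score is defined as confluency relative to resting cells. Passing the cutoff required both masks to lie above 70% of resting cells.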

Setting [4] is: agonist: CpG ODN 1826 0.5 ug/mL.

Take `C[C@H](Oc1cc(-c2cnn(C3CCNCC3)c2)cnc1N)c1c(Cl)ccc(F)c1Cl`: the results for the NF-kB reporter in test [1] (setting [4]), in test [1] (agonist: LPS 0.1 ug/mL) and in test [1] (agonist: MPLA […]) were 0.85 ± 0.069, 0.896 ± 0.11 and 0.942 ± 0.08, respectively. For the same compound, the IRF reporter came out at 1.03 ± 0.047 in test [2] (agonist: 3'3'-cGAMP 10 ug/mL), 1.1 ± 0.23 in test [2] (agonist: LPS 0.1 ug/mL) and 1.17 ± 0.38 in test [2] (agonist: MPLA […]). In test [3], the viability score is 0.998 (active).

For the compound `COc1ccc(C2Oc3cc(OC)cc(OC)c3CC2O)cc1` (stereo not drawn), the NF-kB reporter came out at 1.01 ± 0.24 in test [1] (setting [4]), 1.01 ± 0.07 in test [1] (agonist: LPS 0.1 ug/mL) and 1.81 ± 0.81 in test [1] (agonist: MPLA […]). For the same compound, the IRF reporter turned out to be 0.881 ± 0.057 in test [2] (agonist: 3'3'-cGAMP 10 ug/mL), 1.12 ± 0.27 in test [2] (agonist: LPS 0.1 ug/mL) and 1.04 ± 0.1 in test [2] (agonist: MPLA […]). Also, the viability score in test [3] is 1.01 (active).

Take `CC(O)(CNC(=O)NCc1ccc(F)cc1)c1ccc(-c2ccccc2)cc1` (stereo not drawn): the NF-kB reporter in test [1] (setting [4]) came to 0.998 ± 0.053; in test [1] (agonist: LPS 0.1 ug/mL), 1.14 ± 0.12; in test [1] (agonist: MPLA […]), 0.873 ± 0.077. Moreover, the IRF reporter came to 1.08 ± 0.056 in test [2] (agonist: 3'3'-cGAMP 10 ug/mL), 1.32 ± 0.1 in test [2] (agonist: LPS 0.1 ug/mL) and 1.62 ± 0.14 in test [2] (agonist: MPLA […]). In test [3], the viability score is 0.966 (active).

Consider `Fc1ccc(CN2CCc3c([nH]c4ccccc34)C2)cc1`, for which the NF-kB reporter in test [1] (setting [4]) came to 0.756 ± 0.07; in test [1] (agonist: LPS 0.1 ug/mL), 0.707 ± 0.059; in test [1] (agonist: MPLA […]) it was 1.4 ± 0.12. The IRF reporter in test [2] (agonist: 3'3'-cGAMP 10 ug/mL) was found to be 0.64 ± 0.039; in test [2] (agonist: LPS 0.1 ug/mL), 0.974 ± 0.091; in test [2] (agonist: MPLA […]) it was 2.77 ± 0.34. In test [3], the viability score was 0.126 (inactive).

For `Cc1ccc(COc2ccc3c(C)c(C)c(=O)oc3c2C)cc1`, the results for the NF-kB reporter in test [1] (setting [4]), in test [1] (agonist: LPS 0.1 ug/mL) and in test [1] (agonist: MPLA […]) were 0.785 ± 0.067, 0.84 ± 0.043 and 1 ± 0.098, respectively. Moreover, the IRF reporter stood at 0.761 ± 0.041 in test [2] (agonist: 3'3'-cGAMP 10 ug/mL), 1.32 ± 0.1 in test [2] (agonist: LPS 0.1 ug/mL) and 1.53 ± 0.13 in test [2] (agonist: MPLA […]). The viability score in test [3] is 0.984 (active).

Take `COc1ccc(C2NC(=O)C(O)=C2C(C)=O)cc1` (stereo not drawn): the NF-kB reporter in test [1] (setting [4]) is 0.734 ± 0.057; in test [1] (agonist: LPS 0.1 ug/mL) it was 0.884 ± 0.11; in test [1] (agonist: MPLA […]) it was 1.09 ± 0.095. For the same compound, the IRF reporter was 0.914 ± 0.047 in test [2] (agonist: 3'3'-cGAMP 10 ug/mL), 1.29 ± 0.085 in test [2] (agonist: LPS 0.1 ug/mL) and 1.41 ± 0.12 in test [2] (agonist: MPLA […]). Moreover, the viability score in test [3] is 1.01 (active).

`Brc1ccc(-c2cc(-c3ccccc3)nc(N3CCCCC3)n2)cc1`: the NF-kB reporter came out at 0.951 ± 0.2 in test [1] (setting [4]), 1.1 ± 0.092 in test [1] (agonist: LPS 0.1 ug/mL) and 1 ± 0.079 in test [1] (agonist: MPLA […]). For the same compound, the IRF reporter in test [2] (agonist: 3'3'-cGAMP 10 ug/mL) turned out to be 0.859 ± 0.03; in test [2] (agonist: LPS 0.1 ug/mL) it was 1.17 ± 0.11; in test [2] (agonist: MPLA […]) it was 1.33 ± 0.15. The viability score in test [3] is 1 (active).

As to `COc1ccc(C=NN2CCN(C)CC2)c(OC)c1`, the NF-kB reporter in test [1] (setting [4]) is 0.84 ± 0.065; in test [1] (agonist: LPS 0.1 ug/mL), 0.95 ± 0.047; in test [1] (agonist: MPLA […]) it was 1.04 ± 0.09. Also, the IRF reporter in test [2] (agonist: 3'3'-cGAMP 10 ug/mL) turned out to be 0.914 ± 0.056; in test [2] (agonist: LPS 0.1 ug/mL), 1.25 ± 0.08; in test [2] (agonist: MPLA […]) it was 1.33 ± 0.11. In addition, in test [3], the viability score is 1.01 (active).

With `CCn1nc(C)c(S(=O)(=O)N2CC3CC2CS3)c1C` (stereo not drawn), the NF-kB reporter in test [1] (setting [4]) came out at 0.892 ± 0.039; in test [1] (agonist: LPS 0.1 ug/mL) it was 0.936 ± 0.075; in test [1] (agonist: MPLA […]), 0.959 ± 0.051. Besides, the results for the IRF reporter in test [2] (agonist: 3'3'-cGAMP 10 ug/mL), in test [2] (agonist: LPS 0.1 ug/mL) and in test [2] (agonist: MPLA […]) were 1.04 ± 0.055, 1.17 ± 0.23 and 1.29 ± 0.41, respectively. Moreover, in test [3], the viability score was 0.988 (active).

With `CCc1cccc(C)c1NC(=O)C(C)(C)CC`, the NF-kB reporter in test [1] (setting [4]) came out at 0.948 ± 0.18; in test [1] (agonist: LPS 0.1 ug/mL) it was 0.846 ± 0.12; in test [1] (agonist: MPLA […]), 0.911 ± 0.09. Further, the IRF reporter in test [2] (agonist: 3'3'-cGAMP 10 ug/mL) was 1.03 ± 0.041; in test [2] (agonist: LPS 0.1 ug/mL), 0.988 ± 0.097; in test [2] (agonist: MPLA […]), 0.975 ± 0.1. In addition, the viability score in test [3] was 0.995 (active).

As for `O=C(NCCN1CCN(c2ccc(Cl)cc2)CC1)c1cnccn1`, the NF-kB reporter in test [1] (setting [4]) is 0.974 ± 0.076; in test [1] (agonist: LPS 0.1 ug/mL), 0.967 ± 0.086; in test [1] (agonist: MPLA […]), 1 ± 0.03. Further, the IRF reporter stood at 0.982 ± 0.049 in test [2] (agonist: 3'3'-cGAMP 10 ug/mL), 1.01 ± 0.055 in test [2] (agonist: LPS 0.1 ug/mL) and 0.919 ± 0.097 in test [2] (agonist: MPLA […]). In test [3], the viability score is 0.998 (active).

As to `COC(=O)CSc1ccc2nnc(-c3ccc(F)cc3)n2n1`, the NF-kB reporter in test [1] (setting [4]) came to 1.12 ± 0.088; in test [1] (agonist: LPS 0.1 ug/mL), 1.1 ± 0.057; in test [1] (agonist: MPLA […]), 1.06 ± 0.023. The IRF reporter turned out to be 0.71 ± 0.05 in test [2] (agonist: 3'3'-cGAMP 10 ug/mL), 0.719 ± 0.042 in test [2] (agonist: LPS 0.1 ug/mL) and 0.803 ± 0.069 in test [2] (agonist: MPLA […]). For the same compound, the viability score in test [3] was 1 (active).

For `Cc1ccc(C(C)C)c(Oc2ccccc2NC(=O)c2cc(I)cc(I)c2O)c1`, the NF-kB reporter in test [1] (setting [4]) came out at 0.995 ± 0.066; in test [1] (agonist: LPS 0.1 ug/mL), 0.985 ± 0.082; in test [1] (agonist: MPLA […]), 0.924 ± 0.071. The IRF reporter in test [2] (agonist: 3'3'-cGAMP 10 ug/mL) was determined as 0.915 ± 0.035; in test [2] (agonist: LPS 0.1 ug/mL) it was 1.44 ± 0.092; in test [2] (agonist: MPLA […]), 1.27 ± 0.25. Further, the viability score in test [3] was 1 (active).

Regarding `NCCCC[C@H](N[C@@H](CCc1ccccc1)C(=O)O)C(=O)N1CCC[C@H]1C(=O)O`, the results for the NF-kB reporter in test [1] (setting [4]), in test [1] (agonist: LPS 0.1 ug/mL) and in test [1] (agonist: MPLA […]) were 1.01 ± 0.076, 0.997 ± 0.097 and 0.97 ± 0.033, respectively. The IRF reporter in test [2] (agonist: 3'3'-cGAMP 10 ug/mL) is 1.26 ± 0.25; in test [2] (agonist: LPS 0.1 ug/mL), 0.999 ± 0.049; in test [2] (agonist: MPLA […]), 1.07 ± 0.17. The viability score in test [3] was 0.996 (active).
